# Source: PubChem (Broad Institute)
# The list is not random: actives were taken first. Their share in the collection is about 4%.
# Wnt act – activates Wnt/beta-catenin signaling in a reporter cell assay. activator, plate reader. activation, % at 9.35 µM. hit rate 1.2% among 300,000; in the data active = activation above about 30%, passing the limit was not always enough;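 note: 0% = neutral control wells and 100% = positive control wells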
# PAX8 inh HTS – inhibitors of PAX8 transcriptional activity in RMG-I cells. RMG-I TPO-luciferase reporter, SteadyGlo, 24 h. inhibition, % at 12.6 µM. hit rate 1.2% among 360,000. AID 652154;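 active = mean replicate inhibition at least 60% with every replicate also reaching 60%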;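 note: luciferase light reporting Pax8 driven TPO promoter activity; plate controls were median of neutral control wells for no effect and mitoxantrone controls for full effect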
# MITF TRPM1 inh – inhibitors of MITF-driven TRPM1 promoter in melanoma cells. SK-MEL-5 TRPM1 promoter luciferase, 24 h. inhibition, % at 12.5 µM. hit rate 0.83% among 330,000. AID 488899;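 active = mean inhibition across replicates of 60% or more, whatever share of single replicates reaches that level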
# MITF act – MITF TRPM1 promoter activation in melanoma cells. SK-MEL-5 TRPM1-promoter luciferase, 24 h; % of positive control, neutral wells = 0. activation, % at 12.5 µM. hit rate 0.75% among 300,000. AID 588334;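 active = mean activation of at least 80% with every replicate also reaching 80%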;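 note: 0% = neutral control wells and 100% = parthenolide positive control wells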
# EWS-Fli block – blocks EWS/Fli oncoprotein-driven transcription. inhibition, % at 12.6 µM. A673 NR0B1-luciferase reporter, viability-normalised. AID 651661. hit rate 0.67% among 350,000;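 active = mean inhibition of at least 50% after viability correction, with every replicate also passing that limit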;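 note: firefly luciferase signal divided by Alamar Blue viability fluorescence both relative to DMSO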
# esBAF inh – SWI/SNF esBAF complex inhibition | mouse ES cells, Bmi1-luciferase knock-in reporter, 24 h; 100% = twice the neutral-well signal | reporter increase, % at 12.5 µM | hit rate 2% among 350,000 | AID 602393; in the data active = activation above about 40%;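 note: 0% = median of the plate's neutral control wells and 100% = double that signal; a rise in the Bmi1 reporter signal indicates esBAF inhibition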
# DNA binding – binds DNA displacing acridine orange. shares compounds with EWS-Fli block. salmon sperm DNA acridine orange fluorescence polarization. AID 720586. AC35, µM (highest dose often 68 µM), for the others: at the highest dose activity change, negative = DNA binding. hit rate 2% among 640;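 active = fitted curve reaches a 35% signal fall AC35 below twice the sample's top valid tested dose, actives reach about 48 µM in these data; inactive = the rest, including activity in the rising direction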;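 note: lower polarization ratio signals compound binding to DNA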
# Starred values were filed as active, the others as inactive; ? = inconclusive; . = no result shown; ! = a repeat was not active; [ ] = another dose, or the depositor's remark.
SMILES,Wnt act,PAX8 inh HTS,MITF TRPM1 inh,MITF act,EWS-Fli block,esBAF inh,DNA binding
Cc1ccc(-c2ccc3c(c2)O[C@@H](CN(C)C(=O)Nc2ccc(F)cc2)[C@H](C)CN([C@@H](C)CO)S3(=O)=O)cc1,.,.,.,.,54*,-4,-10%
CN(C)[C@@H]1CCC[C@@H]1OC(=O)C(c1ccccc1)c1ccccc1,.,-23,-7,8,87*,9,-1%
Cc1cccc2cc(/C=N/NC(=O)c3ccncc3)c(Cl)nc12,-1,15,2,.,7,.,.
CCCCC[C@H](C)N1C[C@H](COCc2ccccc2)Oc2cc(N3CC[C@@H](N(C)C)C3)ccc2S1(=O)=O,-7,26,.,.,59*,.,-4%
CCOc1ccc(N=C2C(=O)Nc3ccc(C)c(Br)c32)cc1,2,2,11,-8,52*,1,-8%
Cc1nc([N+](=O)[O-])c(Br)n1CC(=O)c1ccc(Cl)cc1,.,.,11,-9,.,.,.
Cn1nccc1C(=O)Nc1cc(Cl)ccc1Cl,9,-6,.,.,-9,-6,.
Cc1ccc(S(=O)(=O)N[C@@H]2CC[C@@H](CC(=O)NCc3ccccc3F)O[C@H]2CO)cc1,.,-1,.,.,-3,1,.
Cc1c(C(=O)OCC2CCCO2)[nH]c2c1C(=O)CC(c1ccco1)C2 (stereo not drawn),.,.,20,-14,.,-14,.
O=c1oc2cc(O)ccc2s1,1,-8,-11,8,60*,-2,-3%
Nc1nc(N)c(-c2cccc(C(F)(F)F)c2)c(Cc2cccc(C(F)(F)F)c2)n1,-2,5,19,-10,58*,-55,-3%
C/C=C/c1ccc2c(c1)[C@H]1[C@H](CCN1C(=O)Cc1cccnc1)[C@H](CO)N2C,.,5,.,.,3,-3,.
CCOC(=O)Cc1ccc(NC(=O)c2ccccc2Br)cc1,-1,-36,-13,14,52*,14,-1%
C[C@@H]1CCCCO[C@@H](CN(C)C(=O)Nc2cccc3ccccc23)[C@@H](C)CN([C@@H](C)CO)C(=O)c2cc(NC(=O)Cc3ccccc3)ccc2O1,.,43,.,.,.,.,.
CN(C)Cc1cn(CC[C@@H]2CC[C@H](N)[C@@H](CO)O2)nn1,.,-3,.,.,-2,-3,.
O=C1c2ccccc2C(=O)N1CCCCNc1ccccc1,2,-5,8,-3,57*,4,-7%
CN(C)CC1CCC/C(=C\c2ccc(OC(=O)c3ccc(Cl)cc3)cc2)C1=O (stereo not drawn),-8,.,92*,-92,59*,.,-8%
CN(c1ccc(NC(=O)CCc2c[nH]c3ccccc23)cc1)c1ccccn1,-7,20,.,.,59*,.,-7%
Cc1ccc(S(=O)(=O)Nc2ccc3c(c2)C(=O)N([C@@H](C)CO)C[C@H](C)[C@@H](CN(C)C(=O)Nc2c(C)noc2C)O3)cc1,.,1,.,.,0,3,.
COc1ccc(Nc2oc(COc3ccccc3OC)nc2C#N)cc1,-3,24,17,-15,54*,.,9%
CCN1[C@@H]2c3ccc(/C=C/c4ccccc4)c(=O)n3C[C@H]1[C@H](CO)[C@H]2C(=O)N1CCOCC1,.,-6,.,.,-4,-3,.
C[C@H]1CN([C@@H](C)CO)C(=O)c2cccc(NC(=O)Nc3ccc(F)cc3)c2O[C@H]1CN(C)S(C)(=O)=O,.,-13,.,.,1,0,.
COc1ccc2ccccc2c1/C=N/Nc1ccc(Cl)c(C(=O)O)c1,2,-34,-24,27,-57,6,.
N#C[C@@H]1[C@H](c2ccc(C#Cc3ccc(F)cc3)cc2)[C@@H](CO)N1C(=O)Nc1ccc(F)cc1,.,103*,.,.,75*,-59,1%
O=c1c2c3c(sc2nc(NCCO)n1CCc1ccccc1)CCCCC3,-6,-3,12,-12,.,1,.
SMILES,Wnt act,PAX8 inh HTS,MITF TRPM1 inh,MITF act,EWS-Fli block,esBAF inh,DNA binding
C[C@H](NC(=O)C[C@@H]1C=C[C@H](NC(=O)C2CCOCC2)[C@H](CO)O1)c1ccccc1,.,3,.,.,1,-3,.
COc1ccc(CCCNC(=O)C2Cc3c(-c4ccc5c(c4)OCO5)ccnc3O2)cc1 (stereo not drawn),0,28,.,.,53*,-2,-2%
O=C(NN=Cc1c(O)ccc2ccccc12)c1ccc2c(c1)OCO2,2,12,?,-61,21,-57,.
Cc1nn(C)cc1NC(=O)C[C@@H]1CC[C@@H]2[C@@H](COc3ccc(NC(=O)C(C)C)cc3C(=O)N2C)O1,.,6,.,.,4,-3,.
C[C@H](CO)N1C[C@H](C)[C@H](CN(C)C(=O)C2CCC2)Oc2cc(C#Cc3ccncc3)ccc2S1(=O)=O,.,.,.,.,4,1,.
Cc1ccsc1/C=N/Nc1cccc(C(=O)O)c1,-5,90*,96*,-95,66*,.,-8%
COc1ccc(C(=O)CN2C(=O)c3ccccc3S2(=O)=O)cc1,-4,93*,.,.,87*,.,6%
N#C[C@H]1[C@H](c2ccc(-c3ccccc3F)cc2)[C@@H](CO)N1C(=O)c1ccccn1,.,-7,.,.,57*,2,-11%
C=C1C(=O)O[C@@H]2[C@H]1[C@@H](OC(=O)/C(C)=C/C)C/C(C)=C\C(=O)/C=C(\C)[C@@H]2O,-1,98*,96*,-96,73*,-86,-6%
CCOc1ccc(OCc2ccc(C(=O)NN=Cc3ccc[nH]3)cc2)cc1,-24,34,.,.,57*,14,0%
CNC[C@H](CC1CCCCC1)NC[C@H](CO)NCCc1cccc(C(F)(F)F)c1,-3,72*,57,-57,61*,-11,-8%
